Results taken from PubChem BioAssay AID1851 (National Center for Advancing Translational Sciences (NCATS), 2009).
“And” between values parts separate entries of the source, which are not always exact repeats. Identical values can stand only once. Out of some 16,000 compounds screened, about 5,700 (36%) were called active. Another 24% or so got no clear call; they are omitted. The list shows a part of the results. A number with no mark means an inactive call. The call rests on the fitted dose curve; in most records, active means well fitted curve in the direction sought with a large enough effect; inconclusive means small, poorly fitted or top-dose-only effect, or effect the other way; inactive means no such curve, though single readings can be large or run the other way.

Biological target: Cytochrome P450 1A2 (Homo sapiens) (UniProt P05177)
Test: Cytochrome panel assay with activity outcomes
Details: recombinant CYP, pro-luciferin dealkylation, luminescence, p450-cyp1a2; series mostly up to 57.1 µM; activity, negative = inhibition: at the top concentration
On the % scale 0 is the no-effect control and ±100 the full control effect.

Cytochrome P450 1A2 (Homo sapiens), sequence (P05177 whole entry, looked up): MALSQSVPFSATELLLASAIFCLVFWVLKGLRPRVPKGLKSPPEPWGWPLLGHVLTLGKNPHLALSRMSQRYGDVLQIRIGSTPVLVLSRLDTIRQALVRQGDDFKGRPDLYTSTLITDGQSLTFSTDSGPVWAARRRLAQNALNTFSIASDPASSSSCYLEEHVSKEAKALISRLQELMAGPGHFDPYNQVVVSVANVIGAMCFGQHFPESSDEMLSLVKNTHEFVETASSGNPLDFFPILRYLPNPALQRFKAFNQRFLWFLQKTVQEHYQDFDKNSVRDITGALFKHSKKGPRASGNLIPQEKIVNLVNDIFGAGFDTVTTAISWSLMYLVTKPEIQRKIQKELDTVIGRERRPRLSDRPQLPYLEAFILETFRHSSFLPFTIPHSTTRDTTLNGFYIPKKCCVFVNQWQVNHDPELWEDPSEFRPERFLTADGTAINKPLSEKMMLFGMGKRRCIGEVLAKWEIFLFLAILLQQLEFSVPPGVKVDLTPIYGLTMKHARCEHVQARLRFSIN

Row | SMILES | AC50 | activity, negative = inhibition
1 | O=C(OCCN1CCCCC1)c1c[nH]c2ccccc12 | 12.6 µM (active) and 15.8 µM (active) | 
2 | COCCNC(=O)C1CC(c2cccc(OC)c2)=NO1 (configuration not stated) |  | -27.9%
3 | FC(F)(F)c1nc(SCc2ccc(Cl)cc2)n[nH]1 |  | -18.8% [at 2.29 µM]
4 | O=c1[nH]c(=O)n([C@@H]2C[C@H](O)[C@H](CO)O2)cc1I |  | 10.8% [at 25.6 µM]
5 | CC(Sc1ccc2c(c1)OCCO2)C(=O)Nc1ncc(Cl)cc1Cl (configuration not stated) | 6.31 µM (active) | 
6 | COc1ccc(/C=N/N(C(C)=O)c2nc(-c3ccc(C)cc3)cs2)cc1 | 1.58 µM (active) | 
7 | CC(NC(=O)Cn1cnc([N+](=O)[O-])n1)c1ccccc1 (configuration not stated) |  | 3.46%
8 | CN1CCCN(C2C3CC4CC(C3)CC2C4)CC1 (configuration not stated) |  | 3.67%
9 | NCCCNCCCCNCCCN |  | -3.62%
10 | COC(=O)Cn1cnc(=O)c(C#N)c1/C=C/N(C)C |  | -9.35%
11 | CCN(CC)CCn1c(=S)[nH]c2cc3c(cc2c1=O)OCO3 | 15.8 µM (active) | 
12 | CN1Cc2c(C(=O)OC(C)(C)C)ncn2-c2ccsc2C1=O | 15.8 µM (active) | 
13 | O=C(O)CCC(=O)N1CCC[C@H]1C(=O)O |  | 5.66%
14 | CCCCN1CCCC[C@H]1C(=O)Nc1c(C)cccc1C | 5.01 µM (active) | 
15 | CCOC(=O)C(C)Sc1ncc(OC)c(Sc2ccc(Cl)cc2)n1 (configuration not stated) | 12.6 µM (active) | 
16 | CC[C@@H](CS(=O)(=O)O)[N+](=O)[O-] |  | -0.979% [at 11.4 µM]
17 | Cc1cc(C)c(S(=O)(=O)NNC(=O)C2CCN(Cc3ccccc3)CC2)c(C)c1 |  | -1.29%
18 | C=CC[C@@H]1C=C[C@H](O/N=C(\C)CCN2CCc3nc(CC)c(CC)cc3C2)[C@H](CO)O1 |  | -3.35% [at 11.4 µM]
19 | CNC(=O)Oc1ccc2c(c1)[C@@]1(C)CCN(C)[C@@H]1N2C |  | -15.8%
20 | CCOC(=O)Nc1ccc(C(=O)Oc2ccccc2)c(O)c1 | 3.16 µM (active) | 
21 | Cc1ccc(Sc2c([N+](=O)[O-])ncn2C)cc1 |  | -2.64%
22 | CCN(CC)S(=O)(=O)c1cccc(C(=O)N[C@H](C(=O)OCC(=O)NC(=O)NC)C(C)C)c1 |  | 0.134%
23 | Cn1cnc([N+](=O)[O-])c1SCC(=O)O |  | -9.68% [at 11.4 µM]

Row | SMILES | AC50 | activity, negative = inhibition
24 | CC12CCC(C(=O)Nc3cccc4ccccc34)(C1Br)C2(C)C (configuration not stated) | 22.4 µM (active) | 
25 | CCCCCCCCC(=O)NCc1cc(OC)c(O)cc1I | 12.6 µM (active) | 
26 | CCOc1cc(/C=N/NC(=O)c2cc(C)[nH]n2)ccc1OC(=O)c1ccc([N+](=O)[O-])cc1 |  | 27.9%
27 | NC(N)=NC(=O)c1nc(Cl)c(N2CCCCCC2)nc1N | 1 µM (active) | 
28 | O=c1cnc2cnc(OCc3ccccc3)nc2n1Cc1ccc(F)cc1 | 12.6 µM (active) | 
29 | Clc1ccc(SCc2cc(-c3ccccc3)no2)cc1 | 6.31 µM (active) | 
30 | N#CC1=C(N)OC2=C(CC/C2=C\c2ccccc2)C1c1ccccc1 (configuration not stated) | 2.51 µM (active) | 
31 | Cn1c(=O)c(C(=O)CN2CCOCC2)c(N)n(Cc2ccccc2)c1=O |  | 7.04%
32 | COc1cc(S(C)=O)ccc1-c1nc2ncccc2[nH]1 (configuration not stated) | 0.251 µM (active) | 
33 | Cc1cc(N)c2cc(NC(=O)Nc3ccc4nc(C)cc(N)c4c3)ccc2n1 |  | -1.54% [at 11.4 µM]
34 | COc1ccc(OC)c2[nH]c(=O)c(CCNS(=O)(=O)c3ccc(Cl)cc3)cc12 | 12.6 µM (active) | 
35 | O=C(c1ccc(C(F)(F)F)cc1)c1c[nH]c(C(=O)NCCCn2ccnc2)c1 | 2 µM (active) | 
36 | CCOc1ccc(/C=C/C2=Cc3c(sc(NC(=O)CSc4n[nH]c(N)n4)c3C#N)C(C)(C)C2)cc1 |  | -14.8%
37 | CCOc1ccc(NC(=O)C(=O)NCC2CCCN2CC)cc1 (configuration not stated) |  | 22.4%
38 | CC(C)c1cccc2c([Si](C)(C)C)c3c(nc12)-c1cccc(=O)n1C3 | 15.8 µM (active) | 
39 | Cc1cc(-c2cc(C)c(O)c(C(C)(C)C)c2)cc(C(C)(C)C)c1O | 0.631 µM (active) | 
40 | O=C1CN=C(Nc2ccccc2)N1Cc1cccs1 | 12.6 µM (active) | 
41 | O=C(Nc1ccc(Cl)cc1)NC1CCCCC1 |  | -20.7%
42 | NCCCCC(=O)O |  | -7.26%
43 | COc1ccccc1-c1cncnc1-n1ccnc1 | 12.6 µM (active) | 
44 | Cc1ccccc1/C=C\C1=NCCN1 | 6.31 µM (active) | 
45 | CCN(CCO)C[C@H]1CCC[C@H]2CCCC[C@@H]21 | 5.01 µM (active) | 
46 | COc1cccc(C2=CC(c3ccccc3)n3nnnc3N2)c1 (configuration not stated) | 1.12 µM (active) | 

Row | SMILES | AC50 | activity, negative = inhibition
47 | O=c1[nH]cc(CS(=O)(=O)Cc2c[nH]c(=O)[nH]c2=O)c(=O)[nH]1 |  | -24.4% [at 11.4 µM]
48 | CC(C)n1cc(/C=C2/SC(=O)N(CC(=O)Nc3ccc4c(c3)OCO4)C2=O)c2ccccc21 |  | -16.9%
49 | N[C@H](CCCC(=O)O)C(=O)O |  | -19.5%
50 | COc1ccc(-c2cc3ccccc3n2CC(O)CNCCO)cc1 (configuration not stated) |  | -21.9%
51 | O=C(Nc1ccc(-c2cc3ccccc3oc2=O)c(Cl)c1)c1cccnc1 |  | 13.8%
52 | CCOc1ccc(-c2nnc3ccc(SC)nn23)cc1 | 1 µM (active) | 
53 | CCOC(=O)Cc1csc(NC(=O)c2ccc(S(=O)(=O)N3CCCCC3)cc2)n1 | 15.8 µM (active) | 
54 | Nc1ccccc1S(N)(=O)=O |  | -0.711% [at 25.6 µM]
55 | Cn1ncc(Cl)c1C(=O)Nc1cccnc1 | 3.55 µM (active) | 
56 | Cc1nc2cnc(N(C)C)nc2n(Cc2ccc(F)cc2)c1=O | 2 µM (active) | 
57 | CC(C)=CC(=O)Nc1nnc(C(C)C)s1 | 15.8 µM (active) | 
58 | Cc1ccc(C(=O)Cn2nnc3c(sc4nc5c(c(-c6ccccc6)c43)CCC5)c2=O)cc1 |  | -16.3%
59 | O=C(c1cc(-c2ccncc2)nc2ccccc12)N1CCN(c2ccc(N3CCOCC3)nn2)CC1 |  | -29%
60 | O=S1(=O)C=C(N2CCOCC2)c2ccccc21 | 14.1 µM (active) | 
61 | Cc1cnc(CNc2cc(-c3cccc(C#N)c3)ncn2)cn1 | 15.8 µM (active) | 
62 | Cc1ccc(S(=O)(=O)n2ccc(-c3cccc(OCc4c(F)cccc4Cl)c3)n2)cc1 |  | -3.21%
63 | COc1ccc(C(=O)Nc2cc(OC)cc(OC)c2)cc1 | 12.6 µM (active) | 
64 | Cc1ccc(CS(=O)(=O)CCC(=O)NCCCOC(C)C)cc1 |  | -27.3%
65 | Cc1ccc(S(=O)(=O)O[C@H]2C[C@@H](C(C)(C)C)CC[C@@H]2c2ccccc2)cc1 |  | -22.8% [at 2.29 µM]
66 | COc1ccc(NC(=O)CSc2nc(-c3ccc(C)cc3)cc(C(F)(F)F)c2C#N)cc1 |  | 16.2%
67 | CN(C)C[C@H]1CCC[C@@H](CN(C)C)C1=O |  | -12.2% [at 11.4 µM]
68 | Cn1c(=O)c(-c2ccc(F)c(F)c2)nc2cncnc21 | 0.158 µM (active) | 
69 | CN(C)CC/C=C1\c2ccccc2Sc2ccc(Cl)cc21 | 1.58 µM (active) | 

Row | SMILES | AC50 | activity, negative = inhibition
70 | Cn1c(Sc2ccc(-c3cccnc3)n2C)ccc1-c1cccnc1 | 0.398 µM (active) | 
71 | Cc1ccccc1CS(=O)(=O)Cc1ccc(C(=O)NCc2cccnc2)o1 | 10 µM (active) | 
72 | CC(=O)OC[C@H]1O[C@@H](ON=C(C)C)[C@H](OC(C)=O)[C@@H](OC(C)=O)[C@H]1OC(C)=O |  | -5.84% [at 11.4 µM]
73 | COCCNC(=O)c1cn(Cc2c(F)cccc2Cl)nn1 |  | 0.621%
74 | CCCOc1ccc(C(=O)OCCN(CC)CC)cc1N | 5.01 µM (active) | 
75 | Cn1cnc2c(NCc3ccccc3)nc(NCCO)nc21 | 5.01 µM (active) | 
76 | CCn1c(Cc2ccccc2)nnc1SCC(=O)NC(C)(C)C |  | -26.9%
77 | CS(=O)(=O)Nc1cccc(-c2nc(N3CCOCC3)c3ccccc3n2)c1 | 5.01 µM (active) | 
78 | Cc1cc(C)cc(N(CC(=O)NCCSc2ccccn2)S(=O)(=O)c2ccccc2)c1 |  | -8.77%
79 | Cc1noc(C)c1C(=O)N1CCC2(CCCN(C(=O)Nc3ccccc3)C2)CC1 | 12.6 µM (active) | 
80 | CN(C)C(=O)c1ccc(-c2ccc3ncnc(N(C)C)c3c2)cc1 | 20 µM (active) | 
81 | CCOC(=O)CSc1nnc(Cc2cc(=O)[nH]c(=O)[nH]2)n1-c1cccc(OC)c1 |  | -6.04%
82 | O=C1NCCN1Cc1ccccc1F | 3.55 µM (active) | 
83 | Cc1ccc(OCC(=O)Nn2cnc3ccccc32)cc1 | 6.31 µM (active) | 
84 | O=C(O)c1cccc2cccc(-c3cccc4cccc(C(=O)O)c34)c12 |  | -12.3% [at 2.29 µM]
85 | CN1CCN(c2ccnc(-c3ccoc3)n2)CC1 | 12.6 µM (active) | 
86 | Cc1ccccc1S(=O)(=O)O[C@@H]1NS(=O)(=O)c2ccccc21 |  | 13.5% [at 2.29 µM]
87 | CC1(C)O[C@@H]2O[C@H]([C@@H]3COC(C)(C)O3)[C@H](N)[C@H]2O1 |  | 8.69% [at 2.29 µM]
88 | CC(C)(C)N(NC(=O)c1ccccc1)C(=O)c1cccc(C(=O)N(NC(=O)c2ccccc2)C(C)(C)C)c1 |  | 2.94%
89 | CCc1c(C)nc2ccc(Br)cc2c1Cl | 0.316 µM (active) | 
90 | CCOC(=O)CC(=O)CSc1nc(-c2cccnc2)cc(C)c1C#N | 10 µM (active) | 
91 | CCS(=O)(=O)N1CCC(C(=O)NCCN2CCN(Cc3ccccc3)CC2)CC1 |  | -25.8%
92 | CCCOc1ccc(C(=O)NC(=S)Nc2nc3ccc(C)cc3s2)cc1 |  | -9.82%
